The record followed here is PubChem BioAssay (EPA / NIEHS).

Records with an inconclusive call do not appear. Active and inactive are the calls of the source. The calls were made as follows, unless noted: active = hit-call score of the fitted dose curve at least 0.9, where 1 is the maximum; inactive = score below 0.9.

Assay [1] is described as follows: CCTE_Deisenroth_5AR_NBTE_donor: CCTE's 5alpha-reductase NanoBRET Target Engagement Assay […], Deisenroth Lab (AID 2284319). The note with it: actives raise or lower the signal. In short, it runs like this:
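HEK293T cells transiently expressing SRD5A2-NanoLuc, exposed 5 h to chemicals (8 points, 10 nM - 29.9 uM), with testosterone tracer for the final 2 h. Donor luminescence at 460 nm read after Nano-Glo substrate plus extracellular NanoLuc inhibitor; bidirectional fit versus DMSO.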
A general note: In BRET a luciferase serves as donor, and the signal depends on an acceptor being close.

Assay [2] can be described thus: CCTE_Deisenroth_5AR_NBTE_acceptor: CCTE's 5alpha-reductase NanoBRET Target Engagement Assay - Autofluorescence Screen, Deisenroth Lab (AID 2284321).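 Also: compound fluorescence in the acceptor channel under 460 nm excitation flags autofluorescence artifacts.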 The note with it: actives raise or lower the signal. The procedure, abridged:
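Acceptor fluorescence intensity was read as an artifact-detection endpoint. Test chemicals at an assumed nominal 100 uM were excited at 460 nm across three independent runs. Activity was fitted bidirectionally against DMSO.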

The nature of assay [3]: IUF_NPC2-5_cell_number_120hr: Cell Number Assessment at 120 hours in the Leibniz Research Institute for Environmental Medicine (IUF) Neural Progenitor Cell Migration and Differentiation Assay (NPC2-5) (AID 2284308).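 Also: count of Hoechst-stained nuclei in migration zone around plated human neural progenitor spheres.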 The procedure, abridged:
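hNPC spheres, one per well, PDL/laminin, N2 medium, 37C, 5% CO2. Dosing day 0 → half-medium change with fresh compound day 3 → fix 120 h. Readout: Hoechst+ nuclei count, migration area; 7 concentrations plus solvent control.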

The nature of assay [4]: IUF_NPC2-5_viability_120hr: Viability Assessment at 120 hours in the Leibniz Research Institute for Environmental Medicine (IUF) Neural Progenitor Cell Migration and Differentiation Assay (NPC2-5) (AID 2284312). The procedure, abridged:
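Alamar blue resorufin fluorescence read after 5 days of differentiation, with compound present from day 0 and replenished at day 3. Primary hNPC spheres on laminin-coated plates, 37C; seven concentrations plus solvent control, fitted against DMSO.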

Assay [5] can be described thus: CCTE_Mundy_HCI_iCellGluta_NOG_NeuriteLength: CCTE's Neurite Outgrowth Assay in iCellGluta cells for Neurite Length, Mundy Lab (AID 2284318; active = hit-call score of the fitted dose curve at least 0.9, where 1 is the maximum). In short, it runs like this: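 Automated high-content imaging of betaIII-tubulin (Alexa Fluor-488) and Hoechst-stained cells gave neurite length, normalized to the DMSO baseline.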
Assay [6] in a line: IUF_NPC1_cytotoxicity_72hr: Cytotoxicity Assessment at 72 hours in the Leibniz Research Institute for Environmental Medicine (IUF) Neural Progenitor Cell Proliferation Assay (NPC1) (AID 2284332; active = hit-call score of the fitted dose curve at least 0.9, where 1 is the maximum;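 also: rising LDH signal means more cytotoxicity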). The procedure, abridged: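 Human fetal neural progenitor spheres (0.3 mm) in EGF/FGF proliferation medium, 37C, exposed 72 h without renewal. LDH release in supernatant read by resorufin fluorescence; gain of signal scored relative to dynamic range.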

A short description of assay [7]: CCTE_Mundy_HCI_iCellGluta_NOG_NeuronCount: CCTE's Neurite Outgrowth Assay in iCellGluta cells for Neuron Count, Mundy Lab (AID 2284340; active = hit-call score of the fitted dose curve at least 0.9, where 1 is the maximum;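 also: cells fixed about 48 h after compound addition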). The procedure, abridged:
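Neuron count read by automated high-content imaging of Hoechst 33342 and betaIII-tubulin/Alexa Fluor-488 labelling in human iPSC glutamatergic neurons. Activity fitted relative to DMSO.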

Assay [8] can be described thus: CCTE_Mundy_HCI_iCellGluta_NOG_NeuriteCount: CCTE's Neurite Outgrowth Assay in iCellGluta cells for Neurite Count, Mundy Lab (AID 2284342; active = hit-call score of the fitted dose curve at least 0.9, where 1 is the maximum;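 also: chemical exposure about 48 hours starting 2 hours after plating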).
The next assay deals with IYD (gene 389434). Briefly: CCTE_GLTED_hIYD: CCTE's human Iodotyrosine Deiodinase (xIYD) Inhibition Assay, Great Lakes Toxicology and Ecology Division (GLTED) Lab (AID 2284317; active = hit-call score of the fitted dose curve at least 0.9, where 1 is the maximum;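 also: cell-free human IYD enzyme made in baculovirus insect cells; iodide freed from monoiodotyrosine measured by cerium arsenite color change at 420 nm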). The procedure, abridged:
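hIYD: baculovirus-expressed human IYD deiodinated monoiodotyrosine for 3 h with test chemical; free iodide was measured by Sandell-Kolthoff absorbance at 420 nm and normalized to MNT and DMSO/NaOH controls.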

The next assay deals with SERPINA7 (gene 6906). Briefly: CCTE_GLTED_hTBG: CCTE's human Thyroxine-binding Globulin (TBG) Inhibition Assay, Great Lakes Toxicology and Ecology Division (GLTED) Lab (AID 2284343; active = hit-call score of the fitted dose curve at least 0.9, where 1 is the maximum;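 also: active chemicals lower fluorescence versus DMSO baseline by displacing probe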). The procedure, abridged:
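Human TBG incubated 2 h with test chemical; displacement of ANSA probe read by fluorescence, 380 nm excitation/475 nm emission. Loss of signal relative to DMSO.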

`O=C(OCc1ccccc1)c1ccc(O)cc1`: the outcome in assay [1] and in assay [2] was inactive.
For `CCCCNS(=O)(=O)c1ccccc1`, the molecule was classed as inactive in assay [3], in assay [4], in assay [5], in assay [6], in assay [7] and in assay [8].
For orientation: AC50 means the midpoint of the concentration-response curve, whichever way the signal moves. For `CCCCCCCOC(=O)c1ccc(O)cc1`, the AC50 with IYD (gene 389434) was 50.4 µM (active); in the assay with SERPINA7 (gene 6906) it was 10.6 µM (active).
As to `CCCCCCCCCCCCc1ccc(O)cc1`, the values for the AC50 in the assay on IYD (gene 389434) and with SERPINA7 (gene 6906) were 24 µM (active) and 6.15 µM (active), respectively. Further, the result in assay [1] and in [2] was inactive.
On to `O=C(Nc1ccccc1)c1cc(Cl)ccc1O`, for which the outcome in the assay with IYD (gene 389434) was inactive.
For `CCCCCCCCCC[N+](C)(CCCCCCCCCC)CCC[Si](OC)(OC)OC`, the AC50 was 77.2 µM (active) with IYD (gene 389434), 33.2 µM (active) in [1] and 33.4 µM (active) in assay [2].
For the molecule `CCCCCCCCCCCC(=O)N(C)CC(=O)O`, the result in [1] and in [2] was inactive.
Take `C=CCOC(=O)c1ccc(C(=O)OCC=C)c(C(=O)OCC=C)c1`: the molecule was called inactive in [1] and in [2].
Take `O=c1c(O)c(-c2ccc(O)cc2O)oc2cc(O)cc(O)c12`: in the assay with IYD (gene 389434), the AC50 is 144 µM (active).
On the same count and under the same terms, in the case of `CCCCC/C=C\C/C=C\CCCCCCCC(=O)O` it was 137 µM (active).
As to `COc1ccc(-c2coc3cc(O)cc(O)c3c2=O)cc1`, the molecule was classed as inactive in assay [1] and in assay [2]. In the assay with SERPINA7 (gene 6906), the AC50 is 23 µM (active).
As for `Cc1c(C(=O)c2c[nH]n(C)c2=O)ccc(S(C)(=O)=O)c1C1=NOCC1`, the result in assay [3], in assay [4], in assay [5], in assay [6], in assay [7] and in assay [8] was inactive.
`CC1=NN(c2ccc(S(=O)(=O)O)cc2)C(=O)C1N=Nc1ccccc1` (stereo not given): the molecule was classed as inactive in assay [1] and in [2]. Besides, the AC50 in the assay with SERPINA7 (gene 6906) was 27.3 µM (active).
Take `CCCCC(CC)COC(=O)/C=C/c1ccc(OC)cc1` (stereo not given): in the assay with IYD (gene 389434), the outcome was inactive.
For the molecule `CCCCCCCCCCCCCC(=O)OC(C)C`, the molecule was called inactive in assay [1] and in assay [2].
`CCCCCCCCCCCCCCCCCCOS(=O)(=O)O`: in the assay with IYD (gene 389434), the AC50 is 19.5 µM (active).
Turning to `CN(C)c1ccc2nc3ccc(=[N+](C)C)cc-3sc2c1`, the AC50 was 2.73 µM (active) with IYD (gene 389434) and 10 µM (active) in assay [2]. The molecule was called inactive in [1].
For `O=C(O)CCC(=O)O`, the result in [1] and in [2] was inactive.
